Screen size: about 87,000 compounds; about 540 (0.62%) were called active. How the calls were made is not given here. Shown is part of a subset that was picked to be rich in actives. Results with a measured potency or affinity are listed apart.
Test: inhibitors of MT1-MMP promoter transcription, cell-based, luciferase reporter, luminescence (AID 618);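 further: actives suppress MT1-MMP promoter-driven transcription so potencies describe inhibitors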
Conditions: MT1-MMP promoter luciferase reporter cells

SMILES | outcome
Cc1ccc2nc(-c3ccccc3)cn2c1 | active
O=C(c1ccccc1F)N1CCN(c2cccc(C(F)(F)F)c2)CC1 | inactive
CC(C)CN1C(=O)c2ccc(NC(=O)c3cccs3)cc2C1=O | inactive
CSCCC1C(=O)OC2(C)CC(C)(C)NC(=S)N12 (stereo not given) | inactive
COc1ccc(OC)c(Nc2cc(-c3ccccc3)nc(N)n2)c1 | active
CCOC(=O)c1c(C)cc(=O)oc1C | inactive
COCCn1c(=O)c2c3c(sc2n(CC(N)=O)c1=O)CCCC3 | inactive
COC(=O)[C@@H]1C[C@H]2CC[C@H](O)C[C@H]2N1Cc1ccc(-c2ccccc2)cc1 | active
Cc1nc(NC(=O)c2cc3c(s2)CCCCC3)sc1C(=O)N(C)C | inactive
CCOC(=O)c1cnc(SCC(=O)c2ccc(C)cc2)nc1N | inactive
Cc1cc(NC(=O)c2ccc3c(c2)OCO3)no1 | inactive
O=C(Nc1cccnc1)c1c(F)c(F)c(F)c(F)c1F | inactive
CN(C)S(=O)(=O)c1ccc(C(=O)Nc2ccc(CCC(=O)N3CCCC3)cc2)cc1 | inactive
COc1ccc2sc(NC(=O)c3ccco3)nc2c1 | active
CCc1cn([C@H]2C[C@H](O)[C@@H](CO)O2)c(=O)[nH]c1=O | inactive
CCOC(=O)C1CCCN(c2ncnc3c2[nH]c2cccc(OC)c23)C1 (stereo not given) | inactive
COc1ccc(OC)c(CNn2c(-c3cccc(C)c3)nc3ccccc3c2=O)c1 | inactive
CCOc1ccc(-c2cc(CCCC(=O)NCCc3ccc(OC)c(OC)c3OC)no2)cc1 | inactive

SMILES | outcome
COc1ccc(CCn2c(-n3nc(C)cc3C)nc3c2c(=O)[nH]c(=O)n3C)cc1 | active
CSc1cc(-c2ccccc2)n(Cc2c(Cl)cccc2Cl)c(=O)c1C#N | active
O=C(O)Cc1ccc(NC(=O)c2ccc(NC(=O)c3ccco3)cc2)cc1 | inactive
Cc1cc(C)c(S(=O)(=O)N2CCCCC2)c(C)c1-n1ncnn1 | inactive
CCCSc1nc(C)c(-c2csc(C(C#N)=C3CCCC3)n2)cc1C#N | inactive
Cc1c(N/C=C/C(=O)c2ccc(Cl)cc2)c(=O)n(-c2ccccc2)n1C | inactive
c1ccc(SCc2nc(-c3ccccn3)no2)cc1 | inactive
CC(C)(C)c1ccc(OCC(=O)Nc2ccc(-c3nc4cccnc4o3)cc2)cc1 | inactive
CC1=C(C)C(=O)N(c2ccc(C(=O)O)cc2)C1=O | inactive
Cc1ccc(C(=O)N(c2ccccn2)C(C)c2ccco2)cc1 (stereo not given) | inactive
COc1ccc(OCCSc2nnc3sc4ccccc4n23)cc1 | inactive
c1ccc(-c2cc(-c3nc(-c4ccccn4)no3)c3ccccc3n2)cc1 | inactive
Cc1cc(C)nc(NS(=O)(=O)c2ccc(Br)s2)c1 | inactive
O=S(=O)(c1ccc2c(c1)OCCO2)N1CCN(c2nc3ccccc3s2)CC1 | inactive
Cc1ccc2c(c1)c1c3n2CCN(C(=O)C2CC2)C3CCC1 (stereo not given) | inactive
CCOC(=O)c1oc2ccccc2c1CSc1nnnn1-c1ccc(C)cc1 | inactive
CCCCS(=O)(=O)/C=C\C1C2C=CC(C2)C1S(=O)(=O)CCCC (stereo not given) | inactive

From PubChem BioAssay AID618 (Sanford-Burnham Center for Chemical Genomics, 2007)
